# Screens: PubChem, Center for Chemical Genomics, University of Michigan
# Dicer inh = inhibitors of Dicer pre-microRNA processing, primary screen, biochemical, cat-ELCCA, chemiluminescence; hit rate 6% among 47,000; z-score at 25 µM; cat-ELCCA pre-miR-21 Dicer processing; active compounds read high; in the data active means z-score above about 3, passing the limit was not always enough;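 further: higher signal means more uncleaved substrate so more Dicer inhibition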
# A number is an active result; i = inactive. The full list was thinned out, with hits kept by preference.
SMILES,Dicer inh
O=C(O)c1[nH]c2ccc([N+](=O)[O-])cc2c1-c1ccccc1,i
C=CCOC(=O)C1=C(C)NC2=C(C(=O)CCC2)C1c1cccc(OC)c1OC (configuration not stated),i
N#C/C(=C\c1c(Cl)cccc1Cl)S(=O)(=O)c1cccs1,i
CC(C)CC(=O)Nc1sc2c(c1C(N)=O)CCCC2,i
COC(=O)CNC(=O)Cn1cnc2c1c(=O)n(C)c(=O)n2C,i
Cn1[nH]c(C(F)(F)F)c(/C=N/Nc2ccc([N+](=O)[O-])cc2)c1=O,i
COC(=O)c1sc(SC)c2c1CC(C)(C)C/C2=N/O,i
CCCC(=O)N(c1ccc2oc(=O)sc2c1)S(=O)(=O)c1ccc(F)cc1,i
Cc1cc(C)c2nc(Nc3nc(O)cc(=O)[nH]3)nc(C)c2c1,5.25
CCOC(=O)c1cc(C)n(-c2cc(C(F)(F)F)cc(C(F)(F)F)c2)n1,i
O=C1NC(c2ccc([N+](=O)[O-])s2)Nc2ccc(Cl)cc21 (configuration not stated),i
c1cnc2nc(-c3ccc4c(c3)OCCO4)cn2c1,i
FC(F)(F)c1ccc2nc(SCc3cc(Cl)cc4c3OCOC4)[nH]c2c1,i
COC(=O)Nc1ccc(S(=O)(=O)N2CCC(C(=O)Nc3ccc4c(c3)OCO4)CC2)cc1,i
CCSc1nnc(-c2ccc(C)c(S(=O)(=O)NCc3cccnc3)c2)c2ccccc12,i
CC(C)c1ccc(C2Oc3ccccc3C=C2[N+](=O)[O-])cc1 (configuration not stated),i
Cc1cc2cc(N(C(=O)c3ccncc3)S(=O)(=O)c3cc(C)c(C)cc3C)ccc2o1,i
Cc1ccc(S(=O)(=O)Nc2nc3cc(C)c(C)cc3s2)cc1,i
OCCN1CCN(CCCN2c3ccccc3Sc3ccc(Cl)cc32)CC1,i
COc1ccc(C2/C(=C(\O)c3ccc(Cl)cc3)C(=O)C(=O)N2CCCn2ccnc2)cc1OC (configuration not stated),i
O=C1Sc2ccc(S(=O)(=O)Nc3ccc4oc(=O)sc4c3)c3cccc1c23,11
O=C(CSc1nc2ccccc2nc1N1CCCC1)NCC1CCCO1 (configuration not stated),i
CSc1nc(-c2ccccc2)nc(Sc2ccccn2)c1C#N,i
Clc1ccc(N2C=Nc3cc(Cl)c(Cl)cc3C2)cc1Cl,3.1
COc1c(Br)cc([N+](=O)[O-])c(OC)c1C(=O)NC(=O)Nc1cc(C(F)(F)F)cc(C(F)(F)F)c1,4.2
SMILES,Dicer inh
CCOc1nc2ccccc2nc1OCC,i
Cc1ccsc1/C=C/c1ccnc(SCC(=O)Nc2ccc(C(C)C)cc2)n1,i
CCOC(=O)CC1=Nc2ccccc2NC(=O)C1,i
COc1ccc(C2C3=C(Nc4[nH]c(=O)[nH]c(=O)c42)c2ccccc2C3=O)cc1 (configuration not stated),i
Cc1cccc(CN2CCN(Cc3c[nH]c4ccccc34)CC2)c1,i
S=c1[nH]nc(Nc2ccc(I)cc2)s1,i
Cc1ccc(C(CC(=O)c2ccco2)SCCO)cc1 (configuration not stated),i
O=C1C(=Cc2cccc([N+](=O)[O-])c2)N=C2SCCCN12,i
CC1CCN(CC(C)OC(=O)C2COc3ccccc3O2)CC1 (configuration not stated),i
O=C(O)c1ccccc1C(=O)c1ccc(F)cc1,3.13
NNC(=O)c1cn2cc(C(F)(F)F)cc(Cl)c2n1,4.8
COC(=O)c1scc(S(=O)(=O)C(C)C)c1N/N=C/c1ccccc1Cl,i
O=C(Nc1cnn(Cc2ccccc2)c1)c1cc2n(n1)C(C(F)(F)F)CC(c1ccco1)N2 (configuration not stated),i
CCOC(=O)c1sc(NC(=O)c2ccco2)nc1C,i
CC(C)/C(=N\OC(=O)c1ccc([N+](=O)[O-])cc1)c1ccccc1,i
CN[C@@H]1C(O[C@H]2O[C@H](CO)[C@@H](N)[C@H](O)[C@H]2O)O[C@H]2C[C@@H](N)[C@@H](O[C@H]3[C@H](O)[C@@H](O)[C@H](N)C[C@@H]3N)OC2[C@@H]1O (some centres not stated),i
c1ccc2c(c1)c1ccccc1c1nc(N3CCOCC3)nnc21,i
CCOc1cc(C2C3=C(CCCC3=O)NC3=C2C(=O)CCC3)cc(Cl)c1OC,i
O=C1CC(NCc2ccc3c(c2)OCO3)C(=O)N1c1ccc2c(c1)OCO2 (configuration not stated),i
COc1ccc(-c2nc3n(n2)C(=O)CC(c2cccs2)S3)cc1 (configuration not stated),5.6
CCn1cc2c(c1-c1ccc(C)cc1)c(=O)n(C)c(=O)n2C,i
CN1CCc2c(sc3c2C(=O)NC(/C=C/c2ccc4c(c2)OCO4)N3)C1 (configuration not stated),i
O=C(Nc1cc(C(F)(F)F)cc(C(F)(F)F)c1)NS(=O)(=O)c1ccc(Cl)cc1,i
Cc1onc(-c2c(Cl)cccc2Cl)c1NC(=O)NC(C)C,i
Cc1ccc(C(c2ccc(C)o2)c2ccccc2O)o1,5.26
Cc1ccc(C(=O)Nc2cnc3sc4cc(C)ccc4n3c2=O)cc1,i
COC(=O)CN(C#N)c1nc(C)cc(C)n1,6.7
COc1ccc(Cl)cc1N1C(=O)C2C(c3ccccc3)OC3(C(=O)c4ccccc4C3=O)C2C1=O (configuration not stated),4.06
O=C(Nc1ncccn1)c1ccc(Cl)cc1,i
